Values joined by “and” are separate entries in the source; they are usually repeats but may differ in a detail not shown here. Identical values can stand only once. Active and inactive are the calls of the source.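 The calls were made as follows, unless noted: active = inhibition at or above 50% relative to wild type and mutant plate controls; inactive = inhibition below 50%.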
What was measured:
[1] = inhibitors of TNFa-induced NFkB p65 translocation, primary screen, imaging, HUVEC, MLSMR starter and 10KST1 sets (AID 438;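 active = inhibition above 20% together with a positive visual image hit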;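 also: compound added about 3h40 before a 20 min TNFalpha stimulation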;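 as to inhibition: signal is the nuclear over cytoplasmic p65 intensity ratio per well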); conditions: HUVEC TNFa-induced p65 nuclear translocation; cell count: measured here: nuclei count (cytotoxicity indicator), at 2.08 µM; inhibition: at 2 µM, stronger effect = higher value, 0% TNFa-plus-vehicle, 100% no-TNFa wells
[2] = inhibitors of mutant huntingtin aggregation, primary screen, imaging, exon1htt(103Q)mCFP cells, high-content imaging (AID 483;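 active = visual image review flags a hit and inhibition of aggregation exceeds 20%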;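 also: compound exposure lasted 3 days before fixation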;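 as to nuclei count: percent of the per-plate median nuclei count of sample wells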); conditions: exon1htt(103Q)mCFP cell line, aggregate imaging, at 2 µM; inhibition of aggregation: stronger effect = higher value; nuclei count: measured here: cell count, toxicity
[3] = inhibitors of E-selectin induction by TNFa, primary screen, imaging, HUVEC, immunofluorescence, MLSMR starter and 10KST1 sets (AID 487;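 active = visually confirmed hit in the image check and inhibition above 20%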;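 as to inhibition: signal is fraction of cell area covered by stained E-selectin grains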;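 as to nuclei count: 100% = median nuclei count of all wells on the same plate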); conditions: HUVEC TNFalpha-induced E-selectin immunofluorescence imaging, at 2 µM; inhibition: stronger effect = higher value; nuclei count: measured here: cell number, toxicity
[4] = DUSP6 inhibitors restoring Erk phosphorylation by chemical complementation, primary imaging in DUSP6-transfected HeLa (AID 609;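 active = compounds giving at least 50% inhibition in the cell-based MKP-3 phosphatase rescue imaging test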;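 as to inhibition: phospho-Erk level distribution per well compared with pooled transfected vehicle control wells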); conditions: HeLa MKP-3 transfected, phospho-Erk imaging KS statistic, at 10 µM, cells stimulated with TPA for 15 min
[5] = biological target: Dual specificity protein phosphatase 6 (Homo sapiens) (UniProt Q16828); assay: as above; conditions: HeLa MKP-3 transfected, phospho-Erk imaging KS statistic; at 10 µM; stronger effect = higher value; cells stimulated with TPA for 15 min
Chain of Dual specificity protein phosphatase 6 (Homo sapiens) (Q16828 whole entry, looked up): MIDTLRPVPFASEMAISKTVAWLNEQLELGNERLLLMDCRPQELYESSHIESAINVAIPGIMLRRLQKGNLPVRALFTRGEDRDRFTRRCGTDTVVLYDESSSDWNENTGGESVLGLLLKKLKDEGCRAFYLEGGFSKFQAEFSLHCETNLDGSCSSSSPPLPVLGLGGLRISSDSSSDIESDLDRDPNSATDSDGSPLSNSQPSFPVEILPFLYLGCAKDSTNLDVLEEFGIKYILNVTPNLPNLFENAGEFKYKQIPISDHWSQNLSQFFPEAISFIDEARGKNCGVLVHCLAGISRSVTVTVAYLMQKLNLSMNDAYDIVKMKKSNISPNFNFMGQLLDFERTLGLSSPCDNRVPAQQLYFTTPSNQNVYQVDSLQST

[6] = biological target: Voltage-gated potassium channel subunit beta-2 (Rattus norvegicus) (UniProt P62483); assay: KvBeta enzyme negative modulators, primary screen, biochemical, NADPH fluorescence (AID 622;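 active = fluorescence slope higher than the sample average by over 3 SD, cut at about -0.22 in these data, passing the limit was not always enough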;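 also: slope of raw intensity against log time taken from 70 to 1610 s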); conditions: recombinant KvBeta, 4-cyanobenzaldehyde reduction, at 10 µM, stronger effect = higher value
Chain of Voltage-gated potassium channel subunit beta-2 (Rattus norvegicus) (P62483 whole entry, looked up): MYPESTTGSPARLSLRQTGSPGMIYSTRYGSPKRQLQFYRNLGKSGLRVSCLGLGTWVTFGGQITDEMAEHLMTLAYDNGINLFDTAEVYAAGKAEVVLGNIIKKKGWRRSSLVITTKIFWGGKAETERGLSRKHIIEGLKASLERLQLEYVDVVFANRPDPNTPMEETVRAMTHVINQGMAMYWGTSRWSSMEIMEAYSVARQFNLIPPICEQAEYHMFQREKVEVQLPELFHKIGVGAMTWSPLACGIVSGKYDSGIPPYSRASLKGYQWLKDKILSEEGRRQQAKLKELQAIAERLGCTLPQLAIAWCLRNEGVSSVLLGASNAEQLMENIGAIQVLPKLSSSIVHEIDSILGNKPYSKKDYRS

[7] = biological target: Voltage-gated potassium channel subunit beta-2 (Rattus norvegicus) (UniProt P62483); assay: KvBeta positive modulators, primary screen, biochemical, NADPH fluorescence (AID 623;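 active = NADPH fluorescence slope more negative than the mean of all samples by about 3 SD, 99.7% confidence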;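 also: fluorescence intensity change per second fitted from 20 to 320 s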); conditions: Recombinant KvBeta, NADPH fluorescence decrease slope, 10 min; at 10 µM; stronger effect = lower value
[8] = biological target: Alpha-2C adrenergic receptor (Homo sapiens) (UniProt P18825); assay: modulators of alpha2C/GIRK thallium flux, primary screen, cell-based, HEK293 alpha2C/GIRK1/2 (AID 624;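 active = fluorescence slope after compound addition differing from the mean of all screened samples at 99.7% confidence, in either direction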;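 also: slope of fluorescence ratio to pre-addition baseline per second over 15 to 24 s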); conditions: thallium flux BTC fluorescence, at 10 µM, actives lie on both sides
Chain of Alpha-2C adrenergic receptor (Homo sapiens) (P18825 whole entry, looked up): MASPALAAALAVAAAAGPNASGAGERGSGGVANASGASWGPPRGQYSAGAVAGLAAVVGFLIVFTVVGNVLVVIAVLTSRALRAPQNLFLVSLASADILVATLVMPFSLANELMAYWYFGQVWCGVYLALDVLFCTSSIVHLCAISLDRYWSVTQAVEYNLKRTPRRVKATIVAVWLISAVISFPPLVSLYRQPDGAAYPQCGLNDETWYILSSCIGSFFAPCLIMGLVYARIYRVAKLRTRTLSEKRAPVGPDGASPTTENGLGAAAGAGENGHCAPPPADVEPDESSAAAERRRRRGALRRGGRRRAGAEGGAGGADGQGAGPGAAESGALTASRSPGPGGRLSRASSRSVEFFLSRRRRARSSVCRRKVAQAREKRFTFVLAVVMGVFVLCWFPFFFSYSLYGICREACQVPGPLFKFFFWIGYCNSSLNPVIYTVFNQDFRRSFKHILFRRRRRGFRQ

[9] = inhibitors of larval lipid processing in zebrafish, primary screen, whole organism, PED6 fluorescence, gall bladder and intestine (AID 686;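 active = a full or partial loss of lipid-probe fluorescence in the fish gall bladder, intestine or both, judged by eye; inactive = no fluorescence loss, or compound toxic to the fish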;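 also: larvae 5 to 7 days old with five fish per well; signal comes from phospholipase A2 cleavage of quenched PED6 carried via bile; overnight exposure to compound and PED6 before scoring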); conditions: Zebrafish larvae PED6 lipid processing, fluorescence scoring; screened at 20 µM (by protocol)
[10] = inhibitors of Chlamydomonas gravitaxis, primary screen, whole organism, Chlamydomonas reinhardtii, WT vs cilia-less mutant, absorbance, 96-well (AID 463189); conditions: OD600 absorbance, 2 days, at 10 µM, stronger effect = higher value;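 also: 0% = wild type cc124 cells in DMSO and 100% = ciliumless bld1 mutant cells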
[11] = inhibitors of Sendai virus-induced IRF3 signaling, primary screen, TLR/RLR signaling modifier project, cell-based, Sendai virus stimulus, luciferase, 10K MLSCN set (AID 602276;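 active = inhibition at or above 50% at 10 µM; inactive = inhibition below 50%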;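 also: firefly luciferase from ISG56 promoter only with Renilla not read in this screen; 0% = Sendai virus plus DMSO and 100% = medium plus DMSO without virus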); conditions: HEK293 RL24 IRF3 luciferase reporter, at 10 µM, stronger effect = higher value
[12] = inhibitors of poly I:C-induced TLR3 signaling, primary screen, cell-based, poly I:C stimulus, luciferase, 10K MLSCN set (AID 602277;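 active = inhibition of the reporter signal at or above 50%; inactive = inhibition below 50%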); conditions: HEK293-TLR3 RL24 IRF3 luciferase reporter, at 10 µM, stronger effect = higher value
[13] = measured here: cell density z-score
[14] = measured here: nuclear c-Myc green intensity z-score
[15] = measured here: nuclear pErk red intensity z-score, stronger effect = higher value

Row | SMILES | cell count [1] | inhibition [1] | inhibition of aggregation [2] | nuclei count [2] | inhibition [3] | nuclei count [3] | z-score [4, 13] | z-score [4, 14] | z-score [4, 15] | inhibition [5] | fluorescence slope [6] | NADPH fluorescence slope [7] | slope [8] | outcome [9] | inhibition [10] | inhibition [11] | inhibition [12]
1 | Clc1ccc(Cl)c(-c2ccc(/C=N/c3ncn[nH]3)o2)c1 | 439 | -0.4% (inactive) | 6.2% (inactive) | 104% | -127% (inactive) | 122% | -0.606 | -0.195 | 1.4 | -4.27% (inactive) | -0.438 (inactive) | -5.6e-05 (inactive) | 0.0057 (inactive) | inactive | 73.7% (active) | 13.4% (inactive) | 18.3% (inactive)
2 | Cc1[nH]nc2c1C(CCc1ccccc1)C(C#N)=C(N)O2 (stereo not given) | 561 | -10% (inactive) | -13.6% (inactive) | 111% | -14.6% (inactive) | 115% | -1.62 | -1.48 | 1.34 | -9.7% (inactive) | -0.498 (inactive) | -3.1e-05 (inactive) | 0.00364 (inactive) | inactive | 2.48% (inactive) | -8.58% (inactive) | 2.77% (inactive)
3 | CC(=O)Nc1ccccc1O | 675 | 0.8% (inactive) | 14.1% (inactive) | 106% | -84.6% (inactive) | 121% | -0.0756 | 0.873 | -0.0939 | 7.39% (inactive) | -0.439 (inactive) | -5.7e-05 (inactive) | 0.00449 (inactive) | inactive | -2.47% (inactive) | 13.6% (inactive) | 37.8% (inactive)
4 | CCOC(=O)c1[nH]c2ccccc2c1NC(=O)CCN1CCN(C(=O)OCC)CC1 | 626 | -1.9% (inactive) | -2.8% (inactive) | 104% | 1% (inactive) | 144% | -1.64 | 0.13 | 1.55 | -5.26% (inactive) | -0.344 (inactive) | -4.4e-05 (inactive) | 0.00527 (inactive) | inactive | -5.66% (inactive) | 14.7% (inactive) | 19.4% (inactive)
5 | Oc1ccc(/C=C/c2cc(O)cc(O)c2)cc1 | 597 | 2.2% (inactive) | 6% (inactive) | 98.6% | -78% (inactive) | 118% | -1.5 | -0.867 | 1.21 | 14.6% (inactive) | -0.411 (inactive) | -0.000101 (inactive) | 0.00434 (inactive) | inactive | 3.52% (inactive) and 10.8% (inactive) | -39.2% (inactive) | -231% (inactive)
6 | CCc1cc2c(=O)c(-c3cscn3)coc2cc1O | 406 | -6.1% (inactive) | -9.9% (inactive) | 59.7% | -99% (inactive) | 103% | -2.75 | 2.51 | -1.53 | 1.98% (inactive) | -0.528 (inactive) | 4e-05 (inactive) | 0.00552 (inactive) | inactive | -8.67% (inactive) | 20.6% (inactive) | 26.3% (inactive)
7 | CCCCC(=O)Nc1c(O)c2ccccc2[nH]c1=O | 450 | 1.5% (inactive) | -22.7% (inactive) | 104% | -155% (inactive) | 137% | -1.21 | 0.174 | 1.14 | -8.95% (inactive) | -0.491 (inactive) | -0.000197 (inactive) | 0.00511 (inactive) | inactive | -4.89% (inactive) | 2.04% (inactive) | 1.03% (inactive)
8 | CCC1(c2ccccc2)C(=O)NCNC1=O | 647 | 3.5% (inactive) | -10.2% (inactive) | 103% | -70% (inactive) | 129% | -0.87 | 2.71 | -0.522 | 5.79% (inactive) | -0.469 (inactive) | -8.7e-06 (inactive) | 0.00482 (inactive) | inactive | -4.31% (inactive) and 28.8% (inactive) | 17% (inactive) | 30.6% (inactive)
9 | CC(C)(C)NCC(O)c1cc(O)cc(O)c1 (stereo not given) | 472 | -2.4% (inactive) | 21.1% (inactive) | 89.3% | -7% (inactive) | 88.9% | 0.22 | -3 | -0.525 | 1.38% (inactive) | -0.472 (inactive) | -6.7e-05 (inactive) | 0.00544 (inactive) | inactive | 6.82% (inactive) and -7.52% (inactive) | 7.09% (inactive) | 35.9% (inactive)
10 | C(=C\c1ccccc1)/CN1CCN(C(c2ccccc2)c2ccccc2)CC1 | 635 | -9.5% (inactive) | -21.5% (inactive) | 107% | -95.1% (inactive) | 131% | 0.835 | -0.254 | 0.957 | 11.3% (inactive) | -0.448 (inactive) | -6.1e-05 (inactive) | 0.00492 (inactive) | inactive | 126% (active) and 125% (active) | 9.39% (inactive) | 26.9% (inactive)
11 | CC1(C)Cc2c(C#N)c(SCCC#N)nc(N3CCOCC3)c2CS1 | 632 | -13% (inactive) | -5.8% (inactive) | 106% | -104% (inactive) | 132% | 0.7 | -1.52 | -1.34 | 28.6% (inactive) | -0.343 (inactive) | -8.5e-06 (inactive) | 0.0053 (inactive) | inactive | -1.16% (inactive) | 15.2% (inactive) | 18.7% (inactive)
12 | C[C@]12CC[C@H]3[C@@H](CCC4=CC(=O)CC[C@@]43C)[C@@H]1CC[C@@H]2C(=O)CO | 632 | -0.8% (inactive) | 4.5% (inactive) | 37.5% | -114% (inactive) | 118% | -0.564 | -1.57 | -0.166 | -2.46% (inactive) | -0.521 (inactive) | -1e-05 (inactive) | 0.00387 (inactive) | inactive | -3.19% (inactive) | 1.11% (inactive) | 43.7% (inactive)
13 | CCOC(=O)CSC1=C(C#N)C(=O)NC(c2ccc(OC)c(OC)c2)S1 (stereo not given) | 561 | -4.2% (inactive) | 12.1% (inactive) | 88.7% | -41.1% (inactive) | 135% | -1.42 | 2.48 | 0.606 | -13.3% (inactive) | -0.509 (inactive) | -5e-05 (inactive) | 0.00555 (inactive) | inactive | -1.59% (inactive) | 12% (inactive) | 11.8% (inactive)
14 | CCC(NC(C)C)C(O)c1ccc(O)c(O)c1 (stereo not given) | 661 | -7.3% (inactive) | 1% (inactive) | 109% | -51.9% (inactive) | 117% | -1.1 | -0.395 | 0.461 | 7.39% (inactive) | -0.492 (inactive) | -5.8e-05 (inactive) | 0.00513 (inactive) | inactive | 14.5% (inactive) and 0.657% (inactive) | 13.9% (inactive) | 39.3% (inactive)
15 | Nc1nc(Cl)nc2c1ncn2[C@H]1C[C@H](O)[C@@H](CO)O1 | 522 and 557 | -10.7% (inactive) and -11.5% (inactive) | -36.7% (inactive) | 10% | -143% (inactive) and -17% (inactive) | 133% and 106% | 1.67 and -3.27 | -1.09 and -0.338 | -0.372 and -0.606 | 7.39% (inactive) and -2.46% (inactive) | -0.46 (inactive) and -0.431 (inactive) | -2e-05 (inactive) and -2.2e-05 (inactive) | 0.00559 (inactive) and 0.00513 (inactive) | inactive | 18.6% (inactive) and -15.6% (inactive) | 12.3% (inactive) and 18.7% (inactive) | 41.2% (inactive) and 27.6% (inactive)
16 | CCCCOc1cc(C(=O)NCCN(CC)CC)c2ccccc2n1 | 511 and 578 | -5.3% (inactive) and -4.6% (inactive) | 9.3% (inactive) and -1.1% (inactive) | 92.4% and 92.8% | 13% (inactive) and -47.1% (inactive) | 125% and 129% | -0.0512 and 0.242 | 1.21 and -0.093 | 0.116 and 1.52 | 11.3% (inactive) and -6.41% (inactive) | -0.452 (inactive) and -0.465 (inactive) | -7.4e-05 (inactive) and -5.9e-05 (inactive) | 0.00498 (inactive) and 0.00574 (inactive) | inactive | 1.51% (inactive) and 12.2% (inactive) | 4.17% (inactive) and 5.36% (inactive) | 54.6% (active) and 61.4% (active)
17 | NC(=O)c1cc(-c2ccccc2)nc(Oc2ccccc2)n1 | 472 | -18.1% (inactive) | 8.5% (inactive) | 99% | -13.2% (inactive) | 109% | -0.736 | -0.523 | 0.468 | 6.51% (inactive) | -0.53 (inactive) | -8.3e-05 (inactive) | 0.00808 (inactive) | inactive | -1.45% (inactive) | 13.4% (inactive) | 1.65% (inactive)
18 | O=C(CSc1nnc(-c2ccccc2)c(-c2ccccc2)n1)N1CCOCC1 | 611 | -6.9% (inactive) | 15.5% (inactive) | 96.7% | -44.9% (inactive) | 134% | -0.179 | -0.654 | 1.26 | -3.5% (inactive) | -0.397 (inactive) | -1.1e-05 (inactive) | 0.00498 (inactive) | inactive | 9.56% (inactive) | 14.8% (inactive) | 18% (inactive)
19 | CO[C@@]1(NC(=O)CSCC#N)C(=O)N2C(C(=O)O)=C(CSc3nnnn3C)CS[C@@H]21 | 632 | -3.9% (inactive) | 3.8% (inactive) | 103% | -96.3% (inactive) | 143% | 0.71 | -0.314 | -0.547 | 19.2% (inactive) | -0.497 (inactive) | -7e-05 (inactive) | 0.00536 (inactive) | inactive | 5.45% (inactive) and -4.17% (inactive) | 7.82% (inactive) | 28.6% (inactive)
20 | O=C(O)/C=C/c1ccc(O)c(O)c1 | 613 | 4% (inactive) | 8.3% (inactive) | 103% | -48.2% (inactive) | 116% | -0.618 | -0.142 | -0.455 | 10.2% (inactive) | -0.453 (inactive) | -6.6e-05 (inactive) | 0.00437 (inactive) | inactive | -2.7% (inactive) and 27.7% (inactive) | 8.79% (inactive) | 43.2% (inactive)
